Sequences and labels used below:
B1: il10ra_site1_normal_mot_39ab2cb694c8b9c1dc7e65c0d672c93e_0001_000000036_0001_53_65_H_._HHH_b2_05692_af2_0001_0000600025_0000002_0 (protein)
chain: SSSSDEEEEELRELVEEVERLIERNDREEALRVAAEALRLAFRARNPEVLQLLWELAKLLSSSSS
B2: il10ra_site1_sap_13_mot_8756ee2cf497b5429c717dfc0c0bcfd6_0001_000000186_0001_1_13_H_._HHH_b2_05518_af2_0001_0000600027_0000001_0_0001 (protein)
chain: SSSSDLEELARAAVRLIEQAIEWGDEERAKFALLALEMAAEETNDPELRELLEELEKLLRGSSSS
B3: il10ra_site1_sap_25_mot_HHH_b1_08133_000000195_0001_1_19_H_._HHH_b1_03607_0001_0000200023_0000001_0_0001_af2pred_0001 (protein)
chain: SSSSSEEVEELEEEARELIKRNDPEEVLKIIRRLARLAFRLNDPEISKIAIELAELLKKLDSSSS
B4: il10ra_site1_normal_mot_HHH_b2_02337_000000026_0001_38_52_H_._HHH_b2_04211_af2_0001_0000300011_0000002_0 (protein)
chain: SSSSDEEREEIEELIKEFEELLERGDREEAVRVVTEALQFALKLGDQELLKRIWELVKSLSSSSS
B5: il10ra_site1_sap_17_mot_HHH_b1_06914_000000280_0001_1_18_H_._HHH_b2_08155_0001_0000100009_0000001_0_0001 (protein)
chain: SSSSDEANERVWELLREALHIDDPEEAREVVEEAAEIAEERNNRVLLHNIRFLLRQLEKGSSSSS
B6: il10ra_site1_sap_23_mot_HHH_b1_08616_000000009_0001_1_19_H_._HHH_b2_04715_af2_0001_0000100004_0000001_0_0001 (protein)
chain: SSSSSDQEEQLIRALLWFAEWTSNPTARRLMLEQAERHARELGNEELREEVERVEKELEESSSSS
B7: il10ra_site1_normal_mot_HHH_b1_05056_000000217_0001_1_20_H_._HHH_b2_03866_0001_0000200011_0000001_0 (protein)
chain: SSSSSSEEREEVEELLEEAEHVDDLRELARILAEAVRFAYEGKDEEALQLVWEVVRRLFSSSSSS
B8: il10ra_site1_sap_16_mot_HHH_b2_00943_af2_000000149_0001_1_17_H_._HHH_b1_06222_0001_0000300032_0000001_0_0001_af2pred_dldesign_0_af2pred (protein)
chain: SSSSSPENEELVRLIREVAELLYDGKPEEAREKLKEAEELTEKLGDEIFKRNIELLRKELESSSS
B9: il10ra_site1_sap_16_mot_HHH_b1_06789_af2_000000041_0001_1_20_H_._HHH_b1_04240_af2_0001_0000500015_0000001_0_0001 (protein)
chain: SSSSSDEEYEEEVERLLEEAEKIPDPREAAEVLLKALRVALRGNDPELLHLVWEVLEEISSSSSS
B10: il10ra_site1_normal_mot_HHH_b1_06057_000000129_0001_22_38_H_._HHH_b2_05766_0001_0000200026_0000001_0 (protein)
chain: SSSSDRTARWSVEFALRVAEELAKRDPERARELLEHLAELLKEARDEELLEEVERLLEEIGSSSS
B11: il10ra_site1_normal_mot_HHH_b2_08287_af2_000000247_0001_1_16_H_._HHH_b2_07820_0001_0000300057_0000001_0_af2pred_0001 (protein)
chain: SSSSDEEEEEVKELLEEAKRIDDPRERTRVLVEAYALAFELNNPELEELVKEVAIELLERSSSSS
B12: il10ra_site1_sap_19_mot_HHH_b1_04514_000000156_0001_1_18_H_._HHH_b1_01679_0001_0000100001_0000001_0_0001_af2pred_0001 (protein)
chain: SSSSSSEAEKEVAKILIEVLRLNDEEAAERISHLLIRLIVEGDERLIEEIRELFEEVEENSSSSS
B13: il10ra_site1_normal_mot_HHH_b1_05672_af2_000000246_0001_1_19_H_._ems_3hC_444_af2_0001_0000400050_0000001_0 (protein)
chain: SSDLREEFSRVLIRAVRAAARHDEEKAEELVRRAEEIAEELGDEELERYVEIVKNFVESATRSSS
B14: il10ra_site1_sap_24_mot_HHH_b2_00622_af2_000000153_0001_40_57_H_._1ad9cd31332199d645683f25bccb3f2f_0001_af2_0001_0000400010_0000001_0_0001 (protein)
chain: SSSSSDEEAEEQVEELLEEAKRIEDREEVLRLLIEANRIAFRAGNDELQREIWRVAQELSSSSSS
B15: il10ra_site1_sap_19_mot_HHH_b1_01585_000000217_0001_1_18_H_._HHH_b1_05870_af2_0001_0000200018_0000002_0_0001 (protein)
chain: SSSSSRAEKVREILEEVVELQRQGDKEEAERLLEELLEELEELGDVNSLVNVEYLLRAVRKSSSS
B16: il10ra_site1_normal_mot_HHH_b1_01827_000000263_0001_1_19_H_._HHH_b2_07433_0001_0000500029_0000001_0_af2pred_0001 (protein)
chain: SSSSSTEEVERVIKLIRRALEIEDEEERRRLLEEAVELAEEGGNLVLLISARFALEDVEQSSSSS
B17: il10ra_site1_sap_10_mot_HHH_b1_05704_af2_000000048_0001_1_18_H_._HHH_b2_04382_0001_0000100002_0000001_0_0001_af2pred_0001 (protein)
chain: SSSSSEEEERVELALRFVKFLLKAGDPEAARFFVEWALEKAKELGNEELEEEAEELLREARSSSS
B18: il10ra_site1_sap_18_mot_HHH_b2_04327_000000030_0001_41_55_H_._HHH_b2_03484_af2_0001_0000400008_0000001_0_0001_af2pred_0001 (protein)
chain: SSSSSSSEEEELMQLAAEISRHASPEEIRRLFELLVRLYHEGDPELKEELRELIEEIKSSSSSSS
B19: il10ra_site1_normal_mot_HHH_b2_07144_000000289_0001_1_18_H_._HHH_b1_03935_0001_0000100008_0000001_1 (protein)
chain: SSSSSEEAEELYELSREVAHLHREGDEEEAKRLLEEAIELAEELGNFNILFALELLLRQLSSSSS
B20: il10ra_site1_sap_20_mot_HHH_b2_00093_af2_000000025_0001_40_54_H_._HHH_b2_05679_0001_0000100006_0000001_0_0001_af2pred_0001 (protein)
chain: SSSSSIHERDVELALLAARLLAERGDPEAVREALELARRQAESTNNEELEELVEEVERELSSSSS
B21: il10ra_site1_normal_mot_8756ee2cf497b5429c717dfc0c0bcfd6_0001_000000186_0001_1_13_H_._HHH_b1_06578_af2_0001_0000300032_0000001_1_af2pred_0001 (protein)
chain: SSSSSIAEEVFRLLREAAELYHEGDKEKAEEILKEAEELAEEANDEIAKVIIEFLKRAIENSSSS
B22: il10ra_site1_normal_mot_HHH_b1_00566_000000151_0001_22_39_H_._HHH_b1_00313_af2_0001_0000700014_0000001_0 (protein)
chain: SSSSDEREEIAILVAEAIILAERRGDKEVAEELWQLLVEAYYHGDPELFREVEELAEKFLSSSSS
B23: il10ra_site1_sap_26_mot_HHH_b2_06857_af2_000000179_0001_42_54_H_._HHH_b1_00069_af2_0001_0000100009_0000001_0_0001_af2pred_0001 (protein)
chain: SSSSSEEREEIYRLIREALELLANGNPEEAEEVLEEAERLAKEANSPLFEFALEAARRKVKSSSS
B24: il10ra_site1_normal_mot_HHH_b2_08186_000000021_0001_43_56_H_._HHH_b1_02914_0001_0000400023_0000001_0 (protein)
chain: SSSSDREERIQELLEEAEELAKEGNPEEAARLLQEAIRLAFELGDEELLKEIWEVLRKVASSSSS

Not all results are given here. The true hit rate is not given. A number with no mark means an inactive call.

Broadly, the apparent Kd is a dissociation constant that holds for the conditions of the assay.

In this test the target is il10ra, Q13651. The test is described as follows: yeast display titration.
Chain of il10ra, Q13651 (Q13651 whole entry): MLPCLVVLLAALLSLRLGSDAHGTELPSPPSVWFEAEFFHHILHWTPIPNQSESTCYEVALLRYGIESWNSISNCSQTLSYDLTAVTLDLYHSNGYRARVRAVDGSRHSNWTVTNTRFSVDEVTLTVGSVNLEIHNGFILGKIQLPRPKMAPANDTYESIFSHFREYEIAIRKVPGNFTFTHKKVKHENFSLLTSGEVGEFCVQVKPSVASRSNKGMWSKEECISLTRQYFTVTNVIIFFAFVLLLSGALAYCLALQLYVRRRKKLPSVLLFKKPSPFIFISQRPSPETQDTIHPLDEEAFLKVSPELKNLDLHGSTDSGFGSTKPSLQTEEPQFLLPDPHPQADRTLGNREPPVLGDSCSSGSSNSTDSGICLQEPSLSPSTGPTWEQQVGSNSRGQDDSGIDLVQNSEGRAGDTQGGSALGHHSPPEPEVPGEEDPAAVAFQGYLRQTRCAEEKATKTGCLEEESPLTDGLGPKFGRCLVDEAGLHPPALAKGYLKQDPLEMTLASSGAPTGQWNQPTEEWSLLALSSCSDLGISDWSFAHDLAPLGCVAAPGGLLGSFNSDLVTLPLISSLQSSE
With B1, the “apparent Kd” value was “no binding seen”.

With B2, the “apparent Kd” value was “no binding seen”.

As to B3, the apparent Kd is above 233 nM.

With B4, the “apparent Kd” value was “no binding seen”.

On to B5, for which the “apparent Kd” value was “no binding seen”.

For B6, the “apparent Kd” value is “no binding seen”.

Consider B7, for which the “apparent Kd” value is “no binding seen”.

As for B8, the “apparent Kd” value is “no binding seen”.

For B9, the “apparent Kd” value was “no binding seen”.

On to B10, for which the “apparent Kd” value was “no binding seen”.

In the case of B11, the “apparent Kd” value was “no binding seen”.

Consider B12, for which the “apparent Kd” value is “no binding seen”.

Consider B13, for which the “apparent Kd” value was “no binding seen”.

For B14, the “apparent Kd” value was “no binding seen”.

As for B15, the “apparent Kd” value is “no binding seen”.

With B16, the “apparent Kd” value is “no binding seen”.

B17: the “apparent Kd” value was “no binding seen”.

On to B18, for which the “apparent Kd” value is “no binding seen”.

B19: the “apparent Kd” value was “no binding seen”.

Turning to B20, the “apparent Kd” value is “no binding seen”.

For the molecule B21, the “apparent Kd” value was “no binding seen”.

In the case of B22, the apparent Kd was 233 to 399 nM (active).

As for B23, the “apparent Kd” value is “no binding seen”.

Turning to B24, the “apparent Kd” value is “no binding seen”.
